CYP2C9 act: CYP2C9 (human) activation. P11712. recombinant CYP2C9, luciferin-H conversion, luminescence; hits give high values; factor 1 = untreated enzyme, 0 = blocked. activation factor at 5 µM. 96,000 tested, 1.4% active;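 active = activation factor of 2 or more for CYP2C9 at a 5 µM dose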;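 note: 0 = sulfaphenazole-blocked wells and 1 = vehicle-only wells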
Target sequence (P11712 whole entry, looked up): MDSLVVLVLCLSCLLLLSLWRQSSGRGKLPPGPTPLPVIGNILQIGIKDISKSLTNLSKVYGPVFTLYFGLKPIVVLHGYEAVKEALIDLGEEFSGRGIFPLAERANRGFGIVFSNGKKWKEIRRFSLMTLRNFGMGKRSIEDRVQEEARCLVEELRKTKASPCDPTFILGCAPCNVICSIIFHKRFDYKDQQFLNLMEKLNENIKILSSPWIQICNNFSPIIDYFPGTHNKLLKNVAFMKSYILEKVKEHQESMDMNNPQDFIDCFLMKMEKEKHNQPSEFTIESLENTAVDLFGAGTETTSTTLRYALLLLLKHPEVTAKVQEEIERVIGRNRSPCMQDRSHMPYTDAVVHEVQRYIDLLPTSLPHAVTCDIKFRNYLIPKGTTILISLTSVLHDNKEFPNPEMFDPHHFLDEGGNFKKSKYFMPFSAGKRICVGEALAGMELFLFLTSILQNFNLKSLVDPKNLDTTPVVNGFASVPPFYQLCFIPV
CYP2C19 inh: human CYP2C19 inhibition. AID 778. 96,000 tested, 21% active. inhibition, % at 5 µM. CYP2C19 Supersomes, luciferin-H EGE luminescence, 30 min;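 active = CYP2C19 inhibition above a set limit at 5 µM in the primary screen, cut at about 50% in these data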;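 note: plate controls were negative control wells for no effect and 2.5 mM tranylcypromine positive control for full effect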
CYP2C9 inh: human CYP2C9 inhibition | inhibition, % at 5 µM | AID 777 | 96,000 tested, 20% active | CYP2C9 Supersomes, luciferin-H conversion, luminescence;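 active = blocking of liver enzyme CYP2C9 beyond about 50% at 5 µM, limit read from the data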
CYP2C19 act: cytochrome P450 2C19 (human) activation. recombinant CYP2C19, luciferin-H EGE luminescence; hits give high values; 0 = fully inhibited enzyme, 1 = untreated enzyme. activation factor at 5 µM. 96,000 tested, under 10 active. AID 1025;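 active = activation factor of at least 2 at 5 µM in the primary screen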;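 note: 0 = wells with 2.5 mM tranylcypromine and 1 = vehicle-only wells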
PLAP act: activates human placental alkaline phosphatase; P05187; purified PLAP enzyme, luminescent substrate read-out; hits give high values; activation fold at 20 µM; 96,000 tested, 1.2% active; in the data active = activation fold above about 2
The depositor's hits bear a star. Compounds with a hit are over-represented: about 31% of the library has one in this group of screens.

SMILES	CYP2C9 act	CYP2C19 inh	CYP2C9 inh	CYP2C19 act	PLAP act
O=C(Cn1nnc2ccccc21)C1CC1	0.8	-1.0	15.6	1	1
Cc1cc(C(=O)CSc2nc3ccccc3o2)c(C)n1CC1CCCO1 (configuration not stated)	1	26.7	1.0	0.7	0.9
C=CCC(NC(C)c1ccccc1)c1ccco1 (configuration not stated)	0.8	-0.5	19.7	1	1.1
Cc1ccc(S(=O)(=O)Nc2ccc(N3CCOCC3)cc2)cc1	0.1	96.4*	94.4*	0	0.9
COc1cccc(-n2c(C)nc3c(cnn3-c3ccc(Cl)cc3)c2=O)c1	1	-6.1	4.9	1.1	0.9
OCCN1CCN(C(=S)c2ccc(Cl)c(Cl)c2)CC1	1.1	29.9	-5.7	0.7	1.1
CC(=O)C1=C(O)C(=O)N(c2cc(C(C)(C)C)on2)C1c1ccc(Br)cc1 (configuration not stated)	0.6	4.1	41.2	1	1.2
Oc1c(/C=N/c2ncn[nH]2)ccc2ccccc12	0.9	-0.5	12.9	1	1
COCCn1c(SCC(=O)OCc2ccccc2)nc2c1c(=O)[nH]c(=O)n2C	1	-8.9	-3.4	1.1	1.1
CCN(CC)S(=O)(=O)c1ccc(Cl)c(C(=O)NC)c1	1.4	-6.6	-38.1	1.1	1
Cc1cc2nnc(SCc3ccccc3)n2c(N)n1	0.7	26.2	27.4	0.7	0.9
O=C(Cn1c(C(F)(F)F)nc2ccccc21)c1ccc(F)cc1	0.7	46.6	30.8	0.5	1.2
CC(C)C1Cc2c(sc3[nH]c(=S)n(Cc4ccccc4)c(=O)c23)CO1 (configuration not stated)	0.2	4.4	76.9*	1	1.6
Cn1c(Cc2c[nH]c3ccccc23)n[nH]c1=S	0.6	66.9*	37.7	0.3	1.8
COc1cc(/C=C2/N=C(C3CCCCC3)OC2=O)cc(OC)c1OC	0.4	4.9	62.2*	1	1.6
Cc1cc(C)n(C(=O)CCC(=O)NCc2ccccc2)n1	1.4	18.9	-38.8	0.8	1.1
CCC(CO)NC(=O)c1cccc(S(=O)(=O)N2c3ccccc3CC2C)c1 (configuration not stated)	0.9	73.4*	13.9	0.3	1.5
Cc1cccc(-c2csc(NC(=O)c3cnccn3)c2C(=O)OC(C)C)c1	0.5	29.6	50.5*	0.7	1.3
COc1cc(-c2noc(-c3ccco3)n2)cc(OC)c1OC	0.5	40.5	49.4	0.6	0.8
CCN(CC)S(=O)(=O)c1ccc2c(c1)nc(SCC(=O)N1CCCCCC1)n2-c1ccc(OC)cc1	0.2	14.1	81.4*	0.9	1.5
C/C(=N\NC(=O)c1ccccn1)C12CC3CC(CC(C3)C1)C2	1	-4.6	3.7	1	1.1
C=CCNC(=S)NNC(=O)c1cccn(Cc2cccc(Cl)c2)c1=O	0.9	9.2	8.4	0.9	1.4
O=c1ccn(-c2cccc(C(F)(F)F)c2)nc1-c1ccn(-c2ccccc2F)n1	0.3	40.9	69.3*	0.6	1.3
Cc1ccc(S(=O)(=O)N(C)Cc2nc(-c3ccc(Br)cc3)no2)cc1	1	20.1	-3.4	0.8	0.6
CC1CCN(C(=O)COC(=O)c2ccc(Br)o2)CC1	1	60.5*	3.4	0.4	1
SMILES	CYP2C9 act	CYP2C19 inh	CYP2C9 inh	CYP2C19 act	PLAP act
CCOC(=O)C1CCN(C(=O)N(C)C)CC1	0.9	3.4	12.9	1	1.1
CCCSc1nc(N2CCOCC2)c2c(c1C#N)CC(C)(C)SC2	0.3	34.7	66.5*	0.7	1.3
CCOC(=O)Cn1c(C)c(Br)c(=O)c2cccc(C)c21	1	-5.3	-4.5	1.1	1.1
CCN(CC)CC(=O)NCC1(c2ccccc2)CCOCC1	0.8	-1.5	21.5	1	0.9
CCn1c(C2CC(=O)N(Cc3ccccc3)C2)nc2ccccc21 (configuration not stated)	0.5	53.0*	45.1	0.5	1
COC(=O)Cn1c(=NC(=O)CSC(C)=O)sc2ccccc21	0.5	-5.4	49.7	1.1	1
CN1C(=O)/C(=C/c2cn(CC(=O)N3CCCCC3)c3ccccc23)c2ccccc21	0	75.1*	98.0*	0.2	1
Cn1c(Cn2nnc3ccccc32)nnc1SCC(=O)N1c2ccccc2CCc2ccccc21	0.4	40.2	63.5*	0.6	1.6
COc1ccc2sc(C)nc2c1NC(C)=O	0.2	17.6	84.2*	0.8	1
CC(C)C[C@H](NC(=O)OC(C)(C)C)c1nnc(SCc2ccccc2)o1	0.4	73.9*	64.8*	0.3	1.6
CCOc1ccccc1-n1c(SCC(=O)NC(C)(C)C)nnc1-c1ccoc1C	0.6	40.0	35.5	0.6	1.3
CC(=O)N(Cc1cc2c(C)cc(C)cc2[nH]c1=O)C1CCCCC1	0.4	30.2	62.7*	0.7	1.6
C=CCC(C(=O)OC)(C(=O)OC)c1ccc([N+](=O)[O-])cn1	0.9	29.3	10.3	0.7	0.9
c1ccc(OCCOCCSc2ncccn2)cc1	0.9	46.5	5.1	0.5	0.9
CCOc1ccc(NC(=O)c2ccccc2CO)cc1	1.1	8.1	-6.6	0.9	1
CCOc1ccccc1N(CC(=O)O)S(=O)(=O)c1ccccc1	1	6.1	2.9	0.9	1
O=c1c2ccccc2nc2n1C(CSCc1ccc(Cl)cc1Cl)CS2 (configuration not stated)	0.8	63.8*	21.5	0.4	0.9
COc1ccc(OCC(=O)c2c(O)c3ccccc3oc2=O)cc1	0.2	-11.1	78.1*	1.1	1.2
CCOC(=O)c1cnn(-c2nc(SC)nc3sc4c(c23)CCC4)c1N	0.9	5.3	9.7	0.9	0.9
COc1ccc2c(c1)N(C(=O)CSc1n[nH]c(C)n1)C(C)(C)C=C2C	1	42.2	4.5	0.6	1.9
COc1ccc(Oc2nc(C)nc3c2oc2ccccc23)cc1	1	9.2	2.6	0.9	1.2
CCOc1ccccc1N(CC(=O)OC)S(=O)(=O)c1ccccc1	0.3	50.7*	70.9*	0.5	1.2
O=C(CCCCCn1c(=S)[nH]c2cc3c(cc2c1=O)OCO3)N1CCN(C(=O)c2ccco2)CC1	0.4	17.9	64.5*	0.8	1.1
CCOC(=O)C1=C(N)OC2=C(C(=O)CCC2)C1c1cccnc1 (configuration not stated)	0.9	22.5	6.8	0.8	1.1
O=C(N/N=C/c1cccc(F)c1)c1cc(-c2ccco2)nc2ccccc12	0.8	8.6	17.8	0.9	1.1
